PubChem BioAssay
The source made the active and inactive calls.

Columns and labels:
[1] = system: Human papillomavirus type 1a protein E7 (residues 44-93); assay: HPV1a E7 fragment binders on microarrays, primary screen, biochemical, small-molecule microarray, residues 44-93, 635 nm fluorescence (AID 1108); settings: small-molecule microarray binding, fluorescence 635 nm; higher = more signal;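 further: E7 fragment applied at 1 µg/mL in TBST for 1 h at 4 C; score combines spot fluorescence with its signal to noise ratio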
[2] = modulators of HCV replicon luciferase signal, primary screen, HCV replication inhibitor project, Huh7 cells, luciferase reporter (AID 1109); settings: 48 h, higher = more signal;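 further: huh7 hepatoma cells harbouring a luciferase neomycin HCV replicon reporter; luciferase luminescence as measure of HCV replicon replication; test concentration not given here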
[3] = target: Left-right determination factor 2 (Homo sapiens) (UniProt O00292); assay: LEFTY2 binders on small-molecule microarrays, primary screen, biochemical, small-molecule microarray, 635 nm fluorescence scan (AID 1110); settings: LEFTY2 binding, higher = more signal
[4] = target: Calmodulin-1 (Homo sapiens) (UniProt P0DP23); assay: CALM1 binders on microarrays, EGTA buffer, profiling panel, biochemical, small-molecule microarray, Cy5-labelled CALM1 (AID 1111); settings: Cy5-CALM1 binding fluorescence, higher = more signal;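 further: labelled calmodulin applied in Tris saline Tween buffer holding calcium plus EGTA and DTT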
[5] = target: Calmodulin-1 (Homo sapiens) (UniProt P0DP23); assay: calcium-bound CALM1 binders on microarrays, profiling panel, artefact control for SMM control-protein annotation, biochemical, small-molecule microarray, Cy5-labelled CALM1, plus calcium (AID 1112); settings: Cy5-CALM1 binding fluorescence, higher = more signal;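 further: score merges spot fluorescence with signal to noise from triplicate slides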
[6] = small-molecule microarray binders of probe aWnt5a, primary screen, biochemical, biotinylated probe, 635/667 nm fluorescence (AID 1113); settings: higher = more signal;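 further: score merges 667 nm fluorescence intensity with signal-to-noise per printed feature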
[7] = small-molecule microarray binders of probe aShh, primary screen, biochemical, biotinylated probe, 635/667 nm fluorescence (AID 1114); settings: higher = more signal;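 further: probe is biotin-labelled aShh protein from a stem cell growth factor screen; measures binding of labelled protein to compounds printed on the slide; score merges feature fluorescence at 667 nm with signal-to-noise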
[8] = small-molecule microarray binders of probe aNog, primary screen, biochemical, biotinylated probe, 635/667 nm fluorescence (AID 1115); settings: higher = more signal;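 further: probe is biotinylated aNog protein used at 0.15 µg/mL for 1 h at 4 C; z-score combines 667 nm fluorescence of each spot with its signal to noise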
[9] = target: Torsin-1A-interacting protein 1 (Homo sapiens) (UniProt Q5JTV8); assay: LAP1 binders from COS7 cell lysate, primary screen, small-molecule microarray, 635/667 nm fluorescence (AID 1116); settings: COS7-hLAP1 lysate binding, 635 nm fluorescence, higher = more signal
[10] = target: Alpha-bungarotoxin (Bungarus multicinctus) (UniProt P60615); assay: alpha-bungarotoxin binders on microarray, profiling panel, artefact control for SMM control protein annotation, biochemical, small-molecule microarray, Alexa647 label, 635/667 nm fluorescence (AID 1117); settings: alpha-BTX-A647 binding fluorescence, higher = more signal
[11] = target: Albumin (Bos taurus) (UniProt P02769); assay: bovine serum albumin binders on microarray, profiling panel, artefact control for SMM control protein annotation, biochemical, small-molecule microarray, Alexa647 label, 635/667 nm fluorescence (AID 1118); settings: BSA-A647 binding, fluorescence 635 nm, higher = more signal;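 further: score merges 667 nm emission intensity and signal-to-noise per printed compound spot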
[12] = small-molecule microarray binders of probe aXIP, primary screen, biochemical, NeuroSMM set, 635/667 nm fluorescence (AID 1119); settings: higher = more signal, called active from +8 up or from −8 down;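 further: probe is the protein aXip251-270 applied at 1 µg/mL to compound-printed slides; binding of probe to printed compounds measured as 667 nm fluorescence plus signal to noise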
[13] = small-molecule binders of probe aNOTCH3, primary screen, biochemical, small-molecule microarray, 635/667 nm fluorescence (AID 1120); settings: higher = more signal;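 further: probe is a biotin-tagged antibody raised against NOTCH3 rather than NOTCH3 protein; score merges spot fluorescence near 667 nm with spot signal to noise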
[14] = small-molecule binders of probe aNOTCH2, primary screen, biochemical, small-molecule microarray, 635/667 nm fluorescence (AID 1121); settings: higher = more signal;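 further: score merges feature fluorescence read at 667 nm with its signal to noise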
[15] = target: Carbonic anhydrase 2 (Homo sapiens) (UniProt P00918); assay: CAII small-molecule binders, profiling panel, biochemical, small-molecule microarray, Alexa647-labelled CAII (AID 1122); settings: CAII-A647 binding fluorescence, higher = more signal
[16] = COS7 lysate on small-molecule microarray, probe aHis, 635 nm (AID 1123); settings: COS7 cell lysate, fluorescence, higher = more signal;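 further: z-score combines 667nm fluorescence intensity with signal-to-noise per printed compound spot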
[17] = compound binding in COS7 lysate, probe aLAP1, primary screen, cell lysate, small-molecule microarray (AID 1124); settings: probe aLAP1, fluorescence, higher = more signal;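 further: lysate comes from COS7 cells expressing LAP1 and is applied at 0.3 µg/mL; score merges spot fluorescence near 667 nm with signal-to-noise over triplicate slides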
[18] = system: Sam68 (KHDRBS1); assay: Sam68 small-molecule binders, primary screen, biochemical, small-molecule microarray, 635 nm fluorescence (AID 1125); settings: small-molecule microarray binding, higher = more signal;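 further: score merges 667 nm channel intensity with signal to noise over triplicate slides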
[19] = system: Chordin-like protein 2 (CHRDL2); assay: CHRDL2 small-molecule binders, primary screen, biochemical, small-molecule microarray, 635 nm fluorescence (AID 1126); settings: small-molecule microarray binding, fluorescence 635 nm; higher = more signal;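 further: printed compound slides probed with Chrdl2 protein at 4 µg/mL for 1 h at 4 C; score merges 667 nm emission intensity with signal to noise over three replicate slides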
[20] = target: Concanavalin-A (Canavalia ensiformis) (UniProt P02866); assay: ConA small-molecule binders, primary screen, artefact control for SMM control protein annotation, biochemical, small-molecule microarray, Alexa647 label, 635 nm (AID 1127); settings: ConA-A647 binding fluorescence, higher = more signal;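 further: z combines 667 nm emission intensity with signal-to-noise across three replicate slides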
Sequence of Concanavalin-A (Canavalia ensiformis) (P02866 whole entry, looked up): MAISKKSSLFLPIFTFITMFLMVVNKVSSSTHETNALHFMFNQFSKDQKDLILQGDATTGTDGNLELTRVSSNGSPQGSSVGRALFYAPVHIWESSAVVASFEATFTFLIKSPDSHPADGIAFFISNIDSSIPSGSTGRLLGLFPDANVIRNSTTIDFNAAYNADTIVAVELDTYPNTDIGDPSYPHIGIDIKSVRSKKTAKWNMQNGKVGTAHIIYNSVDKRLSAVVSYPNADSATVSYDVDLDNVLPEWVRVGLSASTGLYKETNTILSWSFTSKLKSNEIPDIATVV

Sequence of Albumin (Bos taurus) (P02769 whole entry, looked up): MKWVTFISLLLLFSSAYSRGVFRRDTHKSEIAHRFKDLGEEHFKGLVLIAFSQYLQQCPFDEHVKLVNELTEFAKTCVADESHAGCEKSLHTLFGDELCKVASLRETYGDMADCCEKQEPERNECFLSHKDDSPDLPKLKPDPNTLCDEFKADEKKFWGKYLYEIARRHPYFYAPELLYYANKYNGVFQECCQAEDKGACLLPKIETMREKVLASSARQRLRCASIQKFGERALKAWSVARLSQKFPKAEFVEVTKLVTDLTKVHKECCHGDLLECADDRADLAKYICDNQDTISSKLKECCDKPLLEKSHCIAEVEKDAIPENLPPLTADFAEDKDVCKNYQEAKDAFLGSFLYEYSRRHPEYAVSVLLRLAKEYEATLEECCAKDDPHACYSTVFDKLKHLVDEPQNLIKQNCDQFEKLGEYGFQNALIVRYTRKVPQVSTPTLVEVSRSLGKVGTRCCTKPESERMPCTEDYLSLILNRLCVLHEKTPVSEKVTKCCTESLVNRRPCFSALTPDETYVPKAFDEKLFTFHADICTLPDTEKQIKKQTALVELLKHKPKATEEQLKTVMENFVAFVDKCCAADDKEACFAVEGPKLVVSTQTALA
Sequence of Left-right determination factor 2 (Homo sapiens) (O00292 whole entry, looked up): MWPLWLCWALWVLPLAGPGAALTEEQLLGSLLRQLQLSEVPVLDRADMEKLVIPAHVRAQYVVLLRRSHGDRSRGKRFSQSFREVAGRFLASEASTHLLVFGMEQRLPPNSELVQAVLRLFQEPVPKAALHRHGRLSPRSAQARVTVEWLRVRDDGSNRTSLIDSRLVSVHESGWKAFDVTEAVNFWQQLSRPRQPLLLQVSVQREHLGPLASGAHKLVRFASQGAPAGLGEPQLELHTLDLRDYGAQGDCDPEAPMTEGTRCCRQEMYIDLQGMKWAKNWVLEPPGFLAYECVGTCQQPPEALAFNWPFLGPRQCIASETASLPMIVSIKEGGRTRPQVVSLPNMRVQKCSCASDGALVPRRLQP
Sequence of Alpha-bungarotoxin (Bungarus multicinctus) (P60615 whole entry, looked up): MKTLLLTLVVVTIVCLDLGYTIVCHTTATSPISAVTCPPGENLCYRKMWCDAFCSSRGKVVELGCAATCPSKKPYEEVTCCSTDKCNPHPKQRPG
Sequence of Torsin-1A-interacting protein 1 (Homo sapiens) (Q5JTV8 whole entry, looked up): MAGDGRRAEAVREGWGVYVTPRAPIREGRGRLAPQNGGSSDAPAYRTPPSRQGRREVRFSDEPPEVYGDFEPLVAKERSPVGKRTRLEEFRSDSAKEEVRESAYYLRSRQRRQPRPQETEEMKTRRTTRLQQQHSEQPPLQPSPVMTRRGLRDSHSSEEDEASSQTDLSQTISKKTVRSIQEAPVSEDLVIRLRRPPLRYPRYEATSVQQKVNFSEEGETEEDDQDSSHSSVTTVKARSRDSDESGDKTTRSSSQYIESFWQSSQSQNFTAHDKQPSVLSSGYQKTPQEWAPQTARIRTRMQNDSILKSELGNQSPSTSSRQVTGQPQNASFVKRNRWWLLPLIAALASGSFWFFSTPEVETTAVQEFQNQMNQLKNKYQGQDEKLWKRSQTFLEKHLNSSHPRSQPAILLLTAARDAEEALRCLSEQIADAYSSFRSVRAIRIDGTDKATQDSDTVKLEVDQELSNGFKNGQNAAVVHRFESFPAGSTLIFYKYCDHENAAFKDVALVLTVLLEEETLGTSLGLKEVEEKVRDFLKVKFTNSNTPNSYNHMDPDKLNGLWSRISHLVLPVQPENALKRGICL

C=C(C)[C@@H]1CC=C(C(O)C2C=CC3C(=O)N(c4ccccc4)C(=O)C3N2Nc2ccccc2F)CC1 (stereo not given in full)
composite z-score [1]: 1.46
z-score [2]: -0.0769
composite z-score [3]: 0.341
composite z-score [4]: 1.41
composite z-score [5]: 0.797
composite z-score [6]: 0.0003
composite z-score [7]: -0.0858
composite z-score [8]: 1.4
composite z-score [9]: 1.04
composite z-score [10]: 1.19
composite z-score [11]: 0.956
composite Z-score [12]: 0.117 (inactive)
composite z-score [13]: 0.466
composite z-score [14]: -0.0467
composite z-score [15]: 0.747
composite z-score [16]: 3.08
composite z-score [17]: -0.102
composite z-score [18]: 1.34
composite z-score [19]: 0.0095
composite z-score [20]: 1.13

CCOc1cc(C(O)C2C=CC3C(=O)N(c4ccccc4)C(=O)C3N2Nc2ccc(C#N)cc2)ccc1O (stereo not given)
composite z-score [1]: 0.0289
z-score [2]: -0.131
composite z-score [3]: -0.0669
composite z-score [4]: 1.81
composite z-score [5]: 0.0646
composite z-score [6]: -0.261
composite z-score [7]: -0.315
composite z-score [8]: 0.0582
composite z-score [9]: 0.562
composite z-score [10]: 1.28
composite z-score [11]: 0.876
composite Z-score [12]: 0.793 (inactive)
composite z-score [13]: 0.0638
composite z-score [14]: -0.171
composite z-score [15]: 0.877
composite z-score [16]: 0.825
composite z-score [17]: 0.876
composite z-score [18]: -0.0645
composite z-score [19]: -0.879
composite z-score [20]: 1.03

C[N+](C)(C)CCCCCCNC(=O)[C@H]1C[C@H]2C(=O)N[C@@H](Cc3ccccc3)C(=O)N2[C@H]1c1ccc(O)cc1
composite z-score [1]: -0.306
z-score [2]: 0.975
composite z-score [3]: 1.09
composite z-score [4]: -0.667
composite z-score [5]: -0.973
composite z-score [6]: 0.0873
composite z-score [7]: -0.0146
composite z-score [8]: -0.175
composite z-score [9]: 0.302
composite z-score [10]: 0.966
composite z-score [11]: -0.459
composite Z-score [12]: -0.505 (inactive)
composite z-score [13]: -0.0471
composite z-score [14]: -0.137
composite z-score [15]: 0.4
composite z-score [16]: 1.05
composite z-score [17]: 0.0686
composite z-score [18]: 0.479
composite z-score [19]: 1.37
composite z-score [20]: 0.547

CC(C)C(=C=CC[C@H](O)c1ccc(OCCO)cc1)C[C@H](O)c1ccccn1
composite z-score [1]: 1.22
z-score [2]: -0.789
composite z-score [3]: -0.0676
composite z-score [4]: 0.0123
composite z-score [5]: -0.0896
composite z-score [6]: -0.1
composite z-score [7]: -0.0769
composite z-score [8]: -0.132
composite z-score [9]: 0.859
composite z-score [10]: 1.6
composite z-score [11]: 0.449
composite Z-score [12]: 0.168 (inactive)
composite z-score [13]: -0.0044
composite z-score [14]: -0.13
composite z-score [15]: 0.513
composite z-score [16]: 0.619
composite z-score [17]: 0.864
composite z-score [18]: 1.19
composite z-score [19]: -0.237
composite z-score [20]: -0.057

COCCOC(=O)N1C(=O)[C@@]2(c3cc(C#CC4=CCCCC4)ccc31)[C@H](c1ccc(O)cc1)N1[C@H](c3ccccc3)[C@H](c3ccccc3)OC(=O)[C@H]1[C@@H]2C(=O)N1CCN(c2ncccn2)CC1
composite z-score [1]: -0.444
z-score [2]: -0.131
composite z-score [3]: -0.742
composite z-score [4]: -0.676
composite z-score [5]: 0.451
composite z-score [6]: -0.195
composite z-score [7]: -0.138
composite z-score [8]: -0.445
composite z-score [9]: -0.201
composite z-score [10]: -1.11
composite z-score [11]: -1.34
composite Z-score [12]: -0.551 (inactive)
composite z-score [13]: -0.345
composite z-score [14]: -0.156
composite z-score [15]: -0.391
composite z-score [16]: -0.147
composite z-score [17]: 0.601
composite z-score [18]: -0.535
composite z-score [19]: -1.21
composite z-score [20]: -0.217

O=C1c2ccccc2[C@](Cc2ccccc2I)(C(=O)NCC(F)(F)F)[C@H](c2ccc(CO)cc2)N1C1CCCCC1
composite z-score [1]: 1.27
z-score [2]: -1.21
composite z-score [3]: 0.133
composite z-score [4]: 1.53
composite z-score [5]: 0.486
composite z-score [6]: -0.0405
composite z-score [7]: 0.0611
composite z-score [8]: 0.128
composite z-score [9]: -0.229
composite z-score [10]: 1.51
composite z-score [11]: 0.689
composite Z-score [12]: 0.328 (inactive)
composite z-score [13]: -0.0026
composite z-score [14]: -0.0956
composite z-score [15]: 0.729
composite z-score [16]: 2.31
composite z-score [17]: 0.326
composite z-score [18]: 1.31
composite z-score [19]: 0.227
composite z-score [20]: 1.16

COCCOC(=O)N1C(=O)[C@@]2(c3cc(C#Cc4ccc(OC)cc4)ccc31)[C@H](C(=O)Nc1nc3ccccc3s1)[C@H]1C(=O)O[C@H](c3ccccc3)[C@H](c3ccccc3)N1[C@@H]2c1ccc(O)cc1
composite z-score [1]: 1.38
z-score [2]: -0.841
composite z-score [3]: 0.631
composite z-score [4]: 0.876
composite z-score [5]: -0.138
composite z-score [6]: 0.0559
composite z-score [7]: 0.314
composite z-score [8]: -0.376
composite z-score [9]: 0.37
composite z-score [10]: 1.34
composite z-score [11]: 0.374
composite Z-score [12]: 0.364 (inactive)
composite z-score [13]: 0.214
composite z-score [14]: -0.118
composite z-score [15]: -0.111
composite z-score [16]: 1.91
composite z-score [17]: 0.171
composite z-score [18]: 1.33
composite z-score [19]: 0.576
composite z-score [20]: 1.16

COC(=O)C(CC#Cc1ccc2c(c1)[C@]1(C(=O)N2)[C@H](c2ccccc2OCCO)N2[C@H](c3ccccc3)[C@H](c3ccccc3)OC(=O)[C@H]2[C@@H]1C(=O)NC[C@H](O)c1ccccc1)C(=O)OC
composite z-score [1]: 1.39
z-score [2]: -2.08
composite z-score [3]: 0.261
composite z-score [4]: 0.0614
composite z-score [5]: -0.316
composite z-score [6]: 0.285
composite z-score [7]: 2.44
composite z-score [8]: 0.108
composite z-score [9]: 2.19
composite z-score [10]: 0.971
composite z-score [11]: 0.42
composite Z-score [12]: 0.231 (inactive)
composite z-score [13]: -0.19
composite z-score [14]: 0.0537
composite z-score [15]: 0.544
composite z-score [16]: 1.83
composite z-score [17]: 0.445
composite z-score [18]: 0.947
composite z-score [19]: 0.285
composite z-score [20]: 1.12

COC(=O)[C@@]1(Cc2ccccc2)[C@@H]2C(=CC(=O)[C@H]2CC(=O)C(=O)N(C)C)CN1C(=O)c1ccccc1
composite z-score [1]: 0.883
z-score [2]: -2.36
composite z-score [3]: 0.25
composite z-score [4]: 1.31
composite z-score [5]: 0.477
composite z-score [6]: 0.188
composite z-score [7]: 0.21
composite z-score [8]: 1.46
composite z-score [9]: 0.275
composite z-score [10]: 0.409
composite z-score [11]: 0.93
composite Z-score [12]: -0.0478 (inactive)
composite z-score [13]: 0.462
composite z-score [14]: 0.23
composite z-score [15]: 0.808
composite z-score [16]: 2.61
composite z-score [17]: 0.931
composite z-score [18]: 1.2
composite z-score [19]: -0.202
composite z-score [20]: 1.08

C=CCOC(=O)[C@H]1[C@@H]2C(=O)O[C@@H](c3ccccc3)[C@@H](c3ccccc3)N2[C@@H](c2ccc(OCCOC(=O)[C@H]3C[C@H]4C(=O)N[C@@H](CC(C)C)C(=O)N4[C@H]3c3cccc(OCCO)c3)cc2)[C@]12C(=O)Nc1ccc(I)cc12
composite z-score [1]: 1.31
z-score [2]: -1.51
composite z-score [3]: 1.08
composite z-score [4]: 0.621
composite z-score [5]: 0.0537
composite z-score [6]: -0.168
composite z-score [7]: -0.0769
composite z-score [8]: -0.141
composite z-score [9]: -0.302
composite z-score [10]: 0.473
composite z-score [11]: -0.172
composite Z-score [12]: 0.628 (inactive)
composite z-score [13]: 0.233
composite z-score [14]: -0.107
composite z-score [15]: 0.518
composite z-score [16]: 1.15
composite z-score [17]: 0.239
composite z-score [18]: 1.32
composite z-score [19]: 1.29
composite z-score [20]: 1.11

O[C@@H](Cc1ccccc1)[C@@H](/C=C/C1CC1)N(CC#Cc1ccccc1)Cc1cccc(Cl)c1
composite z-score [1]: -0.55
z-score [2]: -1.52
composite z-score [3]: -1.61
composite z-score [4]: -0.738
composite z-score [5]: 0.352
composite z-score [6]: -0.275
composite z-score [7]: -0.147
composite z-score [8]: -0.196
composite z-score [9]: -0.565
composite z-score [10]: -0.0369
composite z-score [11]: -0.22
composite Z-score [12]: 0.889 (inactive)
composite z-score [13]: -0.376
composite z-score [14]: -0.117
composite z-score [15]: -0.245
composite z-score [16]: -0.359
composite z-score [17]: 0.0449
composite z-score [18]: -0.117
composite z-score [19]: -1.21
composite z-score [20]: -0.403
